Consider 97 compounds from PubChem BioAssay AID2314 (National Center for Advancing Translational Sciences (NCATS), 2010).

Molecules are shown by their SMILES. Several values for one entry are separate records, joined by “and”; a condition that tells them apart may be missing. Identical values can stand only once. Screen size: about 300,000 compounds; about 37,000 (12%) were called active. What follows is part of a selection rich in actives, with near analogues and random picks from the rest. Values without a mark were called inactive. Cut-off read from the data, not from the text of the source: active = max response mostly above about 13% (no sharp cut-off); inactive = mostly below about 14%.

The nature of this experiment: Cycloheximide Counterscreen for Small Molecule Inhibitors of Shiga Toxin. Note: read at 38.3 µM for the half of the compounds with a filed dose; 0% is about no effect. The conditions noted are these: cell reporter, cycloheximide protein synthesis inhibition counterscreen; active compounds read high.
As to `N#C/C=C/N1CCN(Cc2ccc3c(c2)OCO3)CC1`, the max response was -4.02%.
Then `O=C(CSc1nnnn1-c1ccc(O)cc1)N1N=C(c2ccc3ccccc3c2)CC1c1ccccc1` (configuration not stated), with 6%; and `COc1ccc(-c2nn(C)c(=O)c3ccccc23)cc1CNC(=O)C1CCCCC1`, with -2.76%; and `CC(=O)c1ccc2c(c1)c1ccccc1n2CC(C)C`, with 3.09%.
`COc1ccc(C(=O)NNC(=S)NC(=O)c2ccccc2[N+](=O)[O-])cc1`: the max response was 2.1%.
Then `Cc1ccc(Oc2ccc(N)cc2)cc1`, with 14.2% (active).
Under `COc1ccc(NS(=O)(=O)c2cc(NC(=O)CC(=O)c3ccc([N+](=O)[O-])cc3)ccc2C)cc1` stands -3.18%; under `O=C(O)c1ccccc1-c1ccccc1C(=O)Nc1nccs1`, -6.56%.
Then `CCN(CC)C(=O)c1ccc(NC(=O)c2sccc2-c2ccccc2)cc1`, with 0.344%; and `COC(=O)c1cc(NC(=O)C2C3C=CC(C3)C2C(=O)O)cc(C(=O)OC)c1` (configuration not stated), with -3.42%.
Consider `CN(C)CCCN(C(=O)COc1ccccc1)c1nc2c(Cl)cccc2s1`, for which the max response was -4.5%.
Under `CC1=C(C)CC(C(=O)NC(C)CCc2ccccc2)C(C(=O)O)C1` (configuration not stated) stands 12.4%.
For `Nc1nc(NC(=O)/C=C/c2ccccc2)nn1-c1ccccc1`, the max response is -0.981%.
`Cn1nc(C(F)(F)F)cc1C(=O)O`: the max response is -2.03%.
Then `COc1cc(S(=O)(=O)Nc2ncn[nH]2)ccc1Cl`, with -1.79%; and `CC(=O)N1CC(C)c2scc(C)[n+]2-c2ccccc21` (configuration not stated), with -4.21%; and `O=S(=O)(c1ccc(F)cc1)n1ccc(-c2cnc(-c3ccccc3)s2)n1`, with 1.13%.
`CSc1ccc(/C=N/N2CCN(Cc3ccccc3Cl)CC2)cc1`: the max response is 16.6% (active).
Turning to `Cc1cccc(N2C(=O)N3[C@H](c4ccc(F)cc4)[C@@H]4C(=O)N(C5CCCCC5)C(=O)[C@@H]4[C@]3(Cc3ccccc3)C2=O)c1`, the max response is 1.33%.
In the case of `C/C(CC(=O)Nc1cccc(C(F)(F)F)c1)=N\NC(=O)C(=O)NCC(C)C`, the max response was -3.56%.
Under `COCn1c(COc2ccccc2)nc2ccccc21` stands 36.4% (active); under `CCC(=O)Nc1ccc(-c2ccc(N3CCCCC3)nn2)cc1`, 42.9% (active); under `O=C(NCc1cccnc1)Nc1ccccc1F`, 6.78%.
As for `CC#CC[N+](C)(C)CCCCCC`, the max response was 0.922%.
Under `CC(=O)N1CCC(C(=O)OCc2ccc(Cl)cc2)(c2ccccc2)CC1` stands 1.9%; under `CN1CCN(C(=O)CCc2nc(-c3ccc(Cl)cc3)no2)CC1`, 7.26%.
Under `COc1cc(SC)ccc1C(=O)Nc1cc(C)ccn1` stands 40.1% (active); under `Cc1ccccc1CN1C(=O)c2ccccc2Sc2ccc(C(=O)NCCCN3CCOCC3)cc21`, -3.67%; under `Cc1cc(=O)oc2cc(OCC3CC(c4ccccc4Cl)=NO3)ccc12` (configuration not stated), 13.7%.
Consider `CCOC(=O)c1sc(=NC(=O)c2ccc(Br)cc2)n(C)c1C`, for which the max response is 7.25%.
Then `CCOC(=O)c1ccc(NC(=S)N2CCCC2)cc1`, with 9.83%; and `COc1ccc(-n2cc(-c3ccccc3)c3c(=S)nc[nH]c32)cc1`, with -2.8%.
For the compound `Cc1ccc(C)c(C(C)NC(=O)C2CCCO2)c1` (configuration not stated), the max response was -2.44%.
For `COC(=O)c1ccc(NC(=O)CSc2nncn2-c2cccnc2)cc1`, the max response is 3.92%.
Then `CC(=O)n1c(C=Nc2ccccc2)c(O)c2ccccc21`, with 33.7% (active); and `COc1ccc(NC(=O)CC2COc3ccccc3O2)c(OC)c1` (configuration not stated), with 24.3% (active); and `Cc1ccc(N(C(=O)c2snc(C(N)=O)c2N)C(C(=O)NCC2CCCO2)c2c[nH]c3ccccc23)cc1` (configuration not stated), with -1.6%.
Then `CNC(=S)N/N=C/c1ccc(N2CCOCC2)s1`, with 13.7%; and `COc1cccc(N(C(=O)c2snc(C(N)=O)c2N)C(C(=O)NCC2CCCO2)c2c[nH]c3ccccc23)c1` (configuration not stated), with -2.27%.
In the case of `Cc1cc2c(s1)c1cnn(Cc3c(F)cccc3Cl)c(=O)c1n2C`, the max response was 4.69%.
Under `O=C1Nc2cc(Cl)c(Cl)cc2N(O)N1c1ccccc1Cl` stands 4.44%; under `Cc1ccn2c(=O)c(C(=O)NCCC3=CCCCC3)c(O)nc2c1`, 16.1%; under `COc1ccc2[nH]cc(CCN3C(=O)c4ccc(C(=O)O)cc4C3=O)c2c1`, 21.7% (active).
As for `COc1c(O)c2c(=O)cc(OC)c3c4c(OC)cc(=O)c5c(O)c(OC)c6c(c(c1C[C@@](C)(O)[C@H]6C(C)=O)c23)c54`, the max response is 2.19%.
Then `CNC(=S)N1N=C(c2ccccc2)CC1c1ccc(Br)cc1` (configuration not stated), with 12.1%; and `O=S1(=O)CCOC[C@H](CC2CCCCC2)N1Cc1ccc(F)cc1`, with 17.1% (active); and `O=C(COc1ccc(Cl)cc1)NCCS(=O)(=O)N1CCN(c2ccc(F)cc2)CC1`, with -2.81%.
Then `Cn1c(CCc2ccccc2)nnc1SCC(N)=O`, with -1.26%.
Then `O=C(Nc1ccc(F)cc1)C1CCCN(S(=O)(=O)c2ccc(-n3cnnn3)cc2)C1` (configuration not stated), with -0.989%; and `Cn1c(SCC(=O)c2cccs2)nnc1-c1ccco1`, with 29.8% (active); and `Cc1ccccc1NC(=O)c1cc(S(=O)(=O)Nc2cccc(C(=O)O)c2)ccc1Cl`, with -4.93%.
For the compound `Cc1ccc(-n2cc3ccc([N+](=O)[O-])cc3n2)cc1`, the max response is 46.9% (active).
Under `COc1ccccc1C(=O)N/C(=C/c1ccco1)C(=O)Nc1ccc(C(=O)O)cc1` stands -3.58%; under `CC1CCc2c(sc3nc4n(c(=O)c23)CCS4)C1` (configuration not stated), 31.9%; under `CN(C)c1ccc(C=C2C(=O)OC3(CCCC3)OC2=O)cc1`, 0.693%.
Under `Brc1ccccc1C1N=C(c2ccccc2)NO1` (configuration not stated) stands 46.9% (active); under `O=C(Cc1c(F)cccc1Cl)N1CCN(C(=O)c2ccco2)CC1`, -3.56%; under `CCOC(=O)c1cc(C(=O)Nc2ccc(S(=O)(=O)Nc3ccc(OC)cc3)cc2)nn1C`, 3.41%.
Then `COC(=O)c1cc(N2CCNCC2)nc2ccccc12`, with -0.723%.
As for `COc1cc(C(=O)N2C(=O)c3cccc(N)c3C2=O)cc(OC)c1OC`, the max response is 2.15%.
Under `O=C(Cn1cc(C(F)(F)F)ccc1=O)N/N=C/c1ccc(Cl)cc1Cl` stands -2%; under `Cc1ccccc1CN1C[C@@H]2C[C@@H](c3cn(C)nc3-c3ccccc3)N3CCC[C@@]23C1=O`, -1.2%.
Then `COC(=O)Cn1cc(C(=O)c2cccs2)c2ccccc21`, with -0.264%; and `COc1ccc(C(CC(=O)Nc2ccc(C)cc2)NC(=O)C(F)(F)F)cc1` (configuration not stated), with 12.7% (active).
Under `Cc1ccc(-c2cc(C(=O)N/N=C/C=C/c3ccco3)c3ccccc3n2)cc1C` stands 26.2%; under `O=C(c1ccccc1)N1N=C(c2ccccc2O)CC1c1ccc(Br)cc1` (configuration not stated), 3.47%.
As to `O=C(Nc1ccc(-c2nnc(-c3ccccc3)o2)cc1)C1CCCO1` (configuration not stated), the max response was 39.1% (active).
Turning to `c1ccc(CSc2ncnc3c2sc2nc(N4CCOCC4)c4c(c23)CCCC4)cc1`, the max response was -3.72%.
Then `CN(C)Cc1c(O)ccc2c(=O)c(-c3ccccc3Cl)coc12`, with 1.67%.
Then `Cc1ccc2[nH]c(=O)c(CN(CC3COCCO3)C(=O)Nc3ccccc3C)cc2c1` (configuration not stated), with -2.55%; and `COC(=O)C1=C(C)N(c2ccc(C)cc2)/C(=C/c2ccc(O)cc2)C1=O`, with -3.37%.
Then `COc1cccc(CNS(=O)(=O)c2ccc3c(c2)CC(C)N3C(C)=O)c1` (configuration not stated), with 4.58%; and `Oc1ccc(N=Cc2sc3ccccc3c2Cl)cc1`, with 25.7% (active).
With `C#C[C@]1(O)CC[C@H]2[C@@H]3CCC4=CC(=O)CC[C@@H]4[C@H]3CC[C@@]21CC`, the max response was -12.5% and -2.99% and -5.94%.
Under `COc1cc(OC)c(C(=O)OC(C)C(=O)Nc2cc(C(F)(F)F)ccc2Cl)cc1OC` (configuration not stated) stands 4.97%.
In the case of `CCCN1C2CCCC1CC(NC(=O)NC13CC4CC(CC(C4)C1)C3)C2` (configuration not stated), the max response was 0.762%.
Under `O=C1Nc2cc(C(=O)N3CCN(c4ccc(F)cc4)CC3)ccc2NC1CSCc1cccc(F)c1` (configuration not stated) stands 2.89%; under `COc1cnc(-c2ccccn2)nc1Oc1ccc(C(C)(C)C)cc1`, 4.47%; under `O=C(CC1SCCNC1=O)Nc1ccc(Cl)cc1` (configuration not stated), 21.9% (active).
Under `Cc1nc(SCC(=O)Nc2cc(C)on2)c2c(C)c(C)sc2n1` stands -2.36%; under `Cn1nnnc1-c1cc(Cl)cc(Cl)c1`, 1.2%.
On to `Cn1cccc1C(=O)Nc1nccs1`, for which the max response is 18.6% (active).
Under `CCOC(=O)c1c(C)[nH]c(C)c1S(=O)(=O)NCCCc1ccco1` stands -2.93%; under `CN(C)S(=O)(=O)c1cccc(NC(=S)NCc2ccc3c(c2)OCO3)c1`, 0.966%; under `COc1cccc(NC(=O)COC(=O)CCOc2ccccc2OC)c1`, -1.24%.
Turning to `OCCNCc1cccc(OCc2ccccc2Cl)c1`, the max response was -3.04%.
Under `O=C1NC(=Nc2ccc(Cl)cc2)SC1Cc1cccc(Cl)c1Cl` (configuration not stated) stands -3.08%.
As for `COC(=O)c1ccc(CSc2nnc(N)s2)o1`, the max response is 12.5% (active).
Then `CCn1c(/C=N/NC(=O)c2ccc(OC)cc2)nc2ccccc21`, with -2.39%; and `COC(=O)CC1=NN(c2ccccc2)C(=O)C1`, with -2%.
Take `CCN(CC)CCOCCOc1ccc(Cl)c2ccccc12`: the max response is -2.87%.
Under `Cn1c(=O)[nH]c(=O)c2c1[nH]c(=S)n2Cc1ccccc1` stands -6.84%.
Under `CCN(CC)CC(=O)Nc1sc2c(c1C(=O)c1ccccc1C)CCC2` stands -2.82%; under `Cc1cccc(N2C(=O)c3cccnc3C2=O)c1`, 7.77%.
As to `O=C1CCN(Cc2ccc([N+](=O)[O-])cc2)CCN1[C@H](CO)Cc1ccccc1`, the max response is -3.88%.
Under `Cc1nnc(SCc2ccc(C(=O)c3ccc(Cl)cc3)o2)n1-c1ccccc1` stands 6.81%.
Then `COC(=O)c1ccc(OCC(=O)NC(C)(C)C)cc1`, with 31.4% (active).
